PubChem BioAssay AID1745848 (National Center for Advancing Translational Sciences (NCATS), 2022)
Screen size: about 2,100 compounds; about 940 (45%) were called active. Roughly 48% stayed inconclusive and do not appear here. Calls come from the whole dose curve; as a rule, active = well fitted inhibition curve with a large enough effect; inconclusive = small, poorly fitted or top-dose-only effect; inactive = no such curve, though single readings can be large or run the other way. So high a share suggests a set chosen from earlier hits. This is one part of the list.
Potency is the fitted concentration of half-maximal effect.

Experiment: Confirmatory qHTS for Inhibitors of ATXN expression; note: nearly all actives have a fitted effect of over 65% in size
Details: ATXN2-luciferase reporter cells, luminescence, 24 h; series mostly up to 11.5 µM
In short: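 Cells carrying ATXN2-luciferase reporter exposed 24 h at 37 C to compound. Viability then read by CellTiter-Fluor (25 uM GF-AFC, 30 min), followed by SteadyGlo luminescence; medium-only wells set 100% inhibition.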
For CCc1nnc(NC(=O)c2ccc(S(=O)(=O)N(C)Cc3ccccc3)cc2)o1, the Potency was 20 µM (active). With CCCCC(=O)NC(c1ccccc1Cl)c1ccc2cccnc2c1O (stereo not given) the Potency was 2 µM (active). In the case of CN(C)S(=O)(=O)c1ccc(-c2csc(N/N=C/c3ccco3)n2)cc1, the Potency is reported as 2.82 µM (active). In the case of CCOc1ccc2[nH]c3c(NCCc4ccc(OC)c(OC)c4)ncnc3c2c1, the Potency is reported as 15.8 µM (active). With COc1ccc(CNCC(O)(c2ccc(Cl)cc2)c2ccc(Cl)cc2)cc1OC the Potency was 3.16 µM (active). In the case of CCCC(=O)NC(c1ccccc1)c1ccc2cccnc2c1O (stereo not given), the Potency is reported as 2.82 µM (active). For CCN(CC)CCNC(=O)c1ccc(NC(=O)Cc2cccc3ccccc23)cc1, the Potency was 3.98 µM (active). For CCCCOc1ccc(CSC(=N)N)cc1Cl, the Potency was 25.1 µM (active). In the case of O=C(N/N=C/c1ccc([N+](=O)[O-])o1)c1ccc2c(c1)OCO2, the Potency is reported as 14.1 µM (active). For CC(C)Nc1nc(-c2ccccn2)nc(-c2ccccc2)c1C#N, the Potency was “inactive”. In the case of CCCCC(=O)NC(c1ccc(Cl)cc1)c1ccc2cccnc2c1O (stereo not given), the Potency is reported as 1.41 µM (active). In the case of Cc1c(C(=O)NCc2ccc(Cl)c(Cl)c2)sc(=O)n1Cc1ccc(S(C)(=O)=O)cc1, the Potency is reported as “inactive”. For Cc1ccc(/C=C2\SC(=S)N(CCCC(=O)Nc3nccs3)C2=O)cc1, the Potency was 7.08 µM (active). In the case of COc1ccccc1C(CCNCc1ccccc1)c1ccc(OC(C)C)cc1 (stereo not given), the Potency is reported as 3.98 µM (active). In the case of COc1cccc(/C=N/NC(=O)CNC(=O)C2COc3ccccc3O2)c1O (stereo not given), the Potency is reported as 8.91 µM (active). For CC(C)(C)c1nnc(N/N=C/c2ccccc2O)n(N)c1=O, the Potency was 0.891 µM (active). With CCOc1ccc(CN(C)c2nc(-c3cccnc3)nc3ccccc23)cc1OC the Potency was 25.1 µM (active). With CCOc1cc(/C=N/Nc2cc(C)nc(-n3nc(C)cc3C)n2)ccc1O the Potency was 0.708 µM (active). With CCCC/C(C)=N/NC(=O)c1cn(-c2ccccc2)nc1-c1ccccc1 the Potency was “inactive”. For O=C(N/N=C/c1cc(Cl)ccc1O)c1ccccc1Br, the Potency was 3.98 µM (active). For Oc1ccc(C[C@@H]2CNCCN2CCc2cc(C(F)(F)F)cc(C(F)(F)F)c2)cc1, the Potency was 3.16 µM (active). In the case of CCC(C)N1C(=O)S/C(=C/c2ccc(Sc3nc4ccccc4[nH]3)o2)C1=O (stereo not given), the Potency is reported as 11.2 µM (active). For Cc1ccc(/C=C2\SC(=S)N(CCCC(=O)Nc3ccccc3C(=O)O)C2=O)cc1, the Potency was 2.24 µM (active). For COc1ccc2[nH]c3c(N4CCC(O)(c5cccc(C(F)(F)F)c5)CC4)ncnc3c2c1, the Potency was 2.82 µM (active). For CSc1nc(C)cc(OCC(=O)N/N=C/c2ccccc2O)n1, the Potency was 2 µM (active). With Cc1cc(=O)oc2c1c(C)nn2-c1cccc(Cl)c1 the Potency was “inactive”. In the case of Cc1c(C(=O)Nc2ccc(-c3nnc4n3CCCCC4)cc2)oc2c1ccc1ccccc12, the Potency is reported as 3.16 µM (active). For Clc1ccc(C[n+]2cc(-c3ccccc3)n3c2CCCCC3)c(Cl)c1, the Potency was 15.8 µM (active). For C[C@@H]1ON(C)[C@H]2C[C@H]3c4[nH]c5ccc(-c6ccc7c(c6)OCO7)cc5c4CCN3C(=O)[C@@H]12, the Potency was 15.8 µM (active). With Fc1ccc2[nH]c3c(N4CCSCC4)ncnc3c2c1 the Potency was 12.6 µM (active). In the case of COc1ccc(CNc2ncnc3c2[nH]c2ccccc23)cc1, the Potency is reported as 8.91 µM (active). In the case of C[C@@H]1C[C@@H]2O[C@H]2/C=C\C=C\C(=O)Cc2c(Cl)c(O)cc(O)c2C(=O)O1, the Potency is reported as 0.631 µM (active). For CC(C)(C)c1ccc(C(=O)N2CCCCCC2=O)cc1, the Potency was 1.78 µM (active). With CC(=O)Nc1sc2c(c1-c1nc3ccccc3s1)CN(C(C)C)CC2 the Potency was 10 µM (active). For O=C(/C=C\c1ccccc1)NCC(=O)N/N=C/c1ccc(O)cc1O, the Potency was 15.8 µM (active). For CCCCC(=O)OCC(=O)C1(O)Cc2c(O)c3c(c(O)c2C(OC2CC(NC(=O)C(F)(F)F)C(O)C(C)O2)C1)C(=O)c1c(OC)cccc1C3=O (stereo not given), the Potency was 2.51 µM (active). For Cn1ncc2c(N3CCN(c4ccc(Cl)c(Cl)c4)CC3)ncnc21, the Potency was 1.58 µM (active). In the case of CCc1nc2ccccc2c(C(=O)OCC(=O)Nc2ccc(NC(C)=O)cc2)c1C, the Potency is reported as “inactive”. In the case of Cn1c(SCC(=O)N/N=C/c2ccc([N+](=O)[O-])s2)nnc1-c1ccccc1, the Potency is reported as 17.8 µM (active). For Cc1cccc(/C=N/NC(=O)c2c(-c3ccccc3)noc2C)c1O, the Potency was 1.26 µM (active). With Cc1cc2sc3ccc(C#CC4(O)CCCCC4)cc3c(=O)c2cc1C the Potency was “inactive”. In the case of Cc1[nH]n2c(=O)cc(C(C)(C)C)nc2c1-c1ccccc1, the Potency is reported as 7.08 µM (active). For Cc1cc(C)cc(NC(=O)CSc2nc3nc(C)cc(C)c3c(=O)[nH]2)c1, the Potency was 28.2 µM (active). With O=C(Oc1c(CN2CCOCC2)cc(Cl)c2cccnc12)c1cccs1 the Potency was 11.2 µM (active). For CN1C2CCC1/C(=C\c1ccccc1)C(=O)/C2=C\c1ccccc1, the Potency was 14.1 µM (active). For COc1ccc(CC2C(=O)NC(C)C(=O)N(C)C3Cc4ccc(cc4)Oc4cc(ccc4O)CC(C(=O)NC(C)C(=O)NC(C)C(=O)N2C)N(C)C3=O)cc1 (stereo not given), the Potency was 0.251 µM (active). With O=c1oc2ccccc2c(O)c1Cc1cc(Cl)c2cccnc2c1O the Potency was 15.8 µM (active). For CCOC(=O)c1c(CSc2nc(C)cc(C)c2C#N)n(C)c2cc(Br)c(OC(C)=O)cc12, the Potency was “inactive”. For O=C(N/N=C/c1cc(Cl)ccc1O)c1ccncc1, the Potency was 3.16 µM (active). For Cc1cc(Cl)ccc1-c1cc2nc(NCCCN(C)C)n(C)c(=O)c2s1, the Potency was “inactive”. With Cn1c(SCC(=O)N/N=C/c2ccc([N+](=O)[O-])s2)nnc1-c1ccc(Cl)cc1 the Potency was 10 µM (active). With CCCCC1C(=O)CC[C@H]2[C@@H]1CC(=O)[C@@H]2C/C=C\CCCC(=O)O (stereo not given in full) the Potency was “inactive”. With CCc1ccc(-c2csc(NC(=O)C3CC(=O)N(c4ccc5c(c4)OCCO5)C3)n2)cc1 (stereo not given) the Potency was 11.2 µM (active). With CC(=NNC(=O)c1ccncc1)c1ccc(O)cc1O the Potency was 12.6 µM (active). In the case of Cc1cccc(Nc2nc(N)nc(CCl)n2)c1C, the Potency is reported as “inactive”. For CCN1CCN(c2ccc(S(=O)(=O)N3CCCCC3)cc2NC(=O)/C=C/c2ccc([N+](=O)[O-])cc2)CC1, the Potency was 2 µM (active). With Cc1ccc(/C=N/NC(=O)C2=NNC(c3ccccc3)(c3ccccc3)C2)c(O)c1 the Potency was 2.82 µM (active). In the case of Cc1cccc(OCC(=O)NCC(=O)N/N=C/c2cc(Br)cc(Br)c2O)c1, the Potency is reported as 8.91 µM (active). With Cc1cc(C)c2nc(N3CCCC(C(=O)N4CCN(c5ncccn5)CC4)C3)sc2c1 (stereo not given) the Potency was 3.16 µM (active). With O=S(=O)(c1ccc(F)cc1)c1snnc1-c1ccccc1 the Potency was 15.8 µM (active). In the case of COc1ccc(-c2csc(NC(=O)c3ccccc3NS(=O)(=O)c3ccc(F)c(F)c3)n2)cc1, the Potency is reported as 1.78 µM (active). In the case of Nc1ccc2c(c1)OC1(CCCC1)O2, the Potency is reported as 0.316 µM (active). In the case of OCCN1CCN(C(=S)c2ccc(-c3ccccc3)cc2)CC1, the Potency is reported as 1.78 µM (active). In the case of Cn1c(/C=C/c2ccc(Cl)cc2Cl)c([N+](=O)[O-])c(=O)n(C)c1=O, the Potency is reported as 11.2 µM (active). For Cc1nc(SC2CC(=O)N(c3ccccc3)C2=O)n[nH]1 (stereo not given), the Potency was “inactive”. In the case of O=C(Nc1nnc(C2CC2)o1)c1ccc(S(=O)(=O)N2CCCc3ccccc32)cc1, the Potency is reported as 7.08 µM (active). In the case of COc1ccc(-c2oc3c(OC)c(OC)c(OC)c(O)c3c(=O)c2OC)cc1OC, the Potency is reported as 10 µM (active). With Cn1cc(C(=O)c2ccc(Cl)cc2Cl)cc1C(=O)N/N=C(\N)COc1ccc(Cl)cc1 the Potency was 11.2 µM (active). With O=C(c1cnc(N2CCN(c3ccccn3)CC2)c2ccccc12)N1CCN(c2cccc(Cl)c2)CC1 the Potency was 6.31 µM (active). For Cc1ccc(OCC(=O)N2CCN(c3nnc(-c4ccc(C)cc4)c4ccccc34)CC2)cc1, the Potency was 3.16 µM (active). For Cc1ccc(S(=O)(=O)Nc2cc(Cl)c(O)c3ncccc23)cc1, the Potency was 3.55 µM (active). In the case of O=C(COc1ccccc1)NCC(=O)N/N=C/c1ccc(O)cc1O, the Potency is reported as 15.8 µM (active). For Oc1ccc(CN2CCC(Cc3ccccc3)CC2)c2cccnc12, the Potency was 0.891 µM (active). With Cc1cc(C)c(C(O)c2ncc(-c3cccc4ccccc34)[nH]2)c(C)c1 (stereo not given) the Potency was “inactive”. For COc1ccc(-c2nc(NC(=O)C3CC(=O)N(c4ccc5c(c4)OCCO5)C3)sc2C)cc1 (stereo not given), the Potency was 8.91 µM (active). For COc1ccc2nc(C)cc(Nc3ccc(N4CCOCC4)cc3)c2c1, the Potency was 15.8 µM (active). With COCC(C)n1c(C)cc(C(=O)COC(=O)c2cccn2C)c1C (stereo not given) the Potency was 2.24 µM (active). For CC(C)(O)C#Cc1ccc([C@@H]2C[C@H]3CN(c4ccccc4)C(=O)[C@]34CCCN24)s1, the Potency was 5.01 µM (active). With COc1ccc(C2CC(c3ccccc3C(F)(F)F)=NN2c2ccc(S(N)(=O)=O)cc2)cc1 (stereo not given) the Potency was 25.1 µM (active). With O=C(c1ccco1)N1CCN(c2ncnc3scc(-c4cccs4)c23)CC1 the Potency was “inactive”. In the case of Clc1ccc(SCc2cc(N3CCOCC3)nc(-c3ccccn3)n2)cc1, the Potency is reported as 5.01 µM (active). With CCn1c2ccccc2c2cc(/C=N/NC(=O)c3ccc(O)cc3)ccc21 the Potency was 2.24 µM (active). With OC(c1ccc(Cl)cc1)c1ncc(-c2cccc(C(F)(F)F)c2)[nH]1 (stereo not given) the Potency was “inactive”. For Oc1c(C(Nc2cccc(C(F)(F)F)c2)c2ccncc2)ccc2cccnc12 (stereo not given), the Potency was 3.55 µM (active). For CN(C)CCNc1ncnc2c1sc1nc(N3CCCC3)c3c(c12)CC(C)(C)OC3, the Potency was 25.1 µM (active). With C=CCOc1ccc(CNc2ccc3[nH]c(=O)[nH]c3c2)cc1OC the Potency was “inactive”. In the case of COc1ccc(/C=C2\SC(=S)N(CCCC(=O)Nc3ccccn3)C2=O)cc1OC, the Potency is reported as 14.1 µM (active). With COc1ccc(N2C3=C(CC4=C2CC(C)(C)CC4=O)C(=O)CC(C)(C)C3)cc1 the Potency was “inactive”. In the case of Cn1c(CCN2CCN(c3ccccn3)CC2)nc2cc(NC(=O)COc3ccc(Cl)cc3)ccc21, the Potency is reported as 11.2 µM (active). In the case of O=c1c2ccc(Cl)cc2nc(-c2cccc(C(F)(F)F)c2)n1O, the Potency is reported as 2.51 µM (active).
